Assay outcomes: PubChem BioAssay, National Center for Advancing Translational Sciences (NCATS)
hNpr1 antagonist = human Npr1 receptor antagonism | AID 1347048 | P16066 | HEK293 hNpr1 GloSensor cGMP, ANP-stimulated luminescence | Potency, µM (top dose mostly 46.3 µM), hits mostly inhibitors | 1.6% of 76,000 active; calls by dose curve; also: nearly all actives have a fitted effect of over 60% in size
Target sequence (P16066 whole entry, looked up): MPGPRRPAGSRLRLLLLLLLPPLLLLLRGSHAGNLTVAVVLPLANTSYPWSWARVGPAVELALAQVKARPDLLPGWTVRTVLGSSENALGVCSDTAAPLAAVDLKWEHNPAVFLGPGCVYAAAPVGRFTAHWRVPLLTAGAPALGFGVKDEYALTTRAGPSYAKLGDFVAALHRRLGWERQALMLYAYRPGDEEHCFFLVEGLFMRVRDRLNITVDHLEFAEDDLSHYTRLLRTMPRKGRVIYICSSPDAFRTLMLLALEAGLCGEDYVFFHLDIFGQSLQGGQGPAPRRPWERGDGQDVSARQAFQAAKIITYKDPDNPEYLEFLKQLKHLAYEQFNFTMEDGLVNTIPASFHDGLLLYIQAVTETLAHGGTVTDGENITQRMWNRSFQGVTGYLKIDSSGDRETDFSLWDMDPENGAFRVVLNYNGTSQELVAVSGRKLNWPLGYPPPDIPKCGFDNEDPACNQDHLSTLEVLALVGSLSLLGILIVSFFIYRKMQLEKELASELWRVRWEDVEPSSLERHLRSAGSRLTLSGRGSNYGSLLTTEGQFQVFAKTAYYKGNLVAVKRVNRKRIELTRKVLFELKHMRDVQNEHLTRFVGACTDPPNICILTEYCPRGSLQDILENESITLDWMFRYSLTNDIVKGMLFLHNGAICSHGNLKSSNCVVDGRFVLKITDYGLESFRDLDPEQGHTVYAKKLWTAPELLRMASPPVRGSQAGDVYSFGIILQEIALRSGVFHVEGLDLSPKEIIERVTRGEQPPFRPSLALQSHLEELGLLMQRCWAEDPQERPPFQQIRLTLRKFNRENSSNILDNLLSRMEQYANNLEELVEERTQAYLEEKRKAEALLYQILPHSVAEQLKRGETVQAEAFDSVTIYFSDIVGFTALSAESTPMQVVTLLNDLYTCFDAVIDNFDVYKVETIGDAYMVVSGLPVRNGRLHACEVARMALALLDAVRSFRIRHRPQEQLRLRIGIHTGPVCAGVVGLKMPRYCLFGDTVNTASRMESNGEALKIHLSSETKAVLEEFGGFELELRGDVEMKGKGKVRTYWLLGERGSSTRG
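Compound pre-incubated 30 min at room temperature on GloSensor-loaded HEK293 cells stably carrying hNpr1 and the pGS-40F cGMP biosensor. Stimulation uses hNppA at 0.1 nM final; luminescence is taken at baseline and 20 min post-agonist.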
HEK cytotox = HEK 293 cell cytotoxicity; HEK 293 viability, ATP luminescence (CellTiter-Glo), 48-72 h; Potency, µM (highest dose often 115 µM), usual class: inhibitors; 6.6% of 94,000 active; also: nearly all actives have a fitted effect of over 60% in size
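HEK 293 cells at 250 cells/well were exposed to compounds by pintool transfer for 48 or 72 hr at 37 degree Celsius, 5% CO2. Viability was read as ATP-coupled luminescence with CellTiter-Glo after 10 min at room temperature.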
FLuc inh = blocks purified firefly luciferase enzyme activity; P08659; purified P. pyralis luciferase, luminescence, biochemical; Potency, µM (top dose mostly 115 µM), hits mostly inhibitors; 2.5% of 76,000 active; also: nearly all actives have a fitted effect of over 65% in size
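Cell-free enzyme assay, 10nM P. pyralis luciferase, luciferin and ATP each at 10uM. Inhibition profiled over a 6-point titration, read as luminescence.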
NIH3T3 tox = NIH 3T3 cell cytotoxicity; NIH 3T3 viability, CellTiter-Glo ATP luminescence, 48-72 h; Potency, µM (titrated, usually from 96.7 µM), hits mostly inhibitors; 4.3% of 94,000 active; AID 1345082; also: nearly all actives have a fitted effect of over 55% in size
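Mouse fibroblast NIH 3T3 cells, 400 per well, received compound via pintool and were incubated for 48 or 72 hr prior to CellTiter-Glo ATP luminescence measurement.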
Numbers stand for hits; . = inactive; ? = inconclusive; / = no result shown. This is a sample that favours compounds with a hit; in the whole collection about 11% have one here. Unless noted, calls follow the shape of the dose curve; as a rule, active = well fitted curve in the direction sought with a large enough effect; inconclusive = small, poorly fitted or top-dose-only effect, or another doubt; inactive = no such curve, though single readings can be large; an effect the other way counts as inactive or inconclusive.

SMILES | hNpr1 antagonist | HEK cytotox | FLuc inh | NIH3T3 tox
CN(C)c1ccc(-c2nnc([C@H]3CCN(C4CCC4)C3)o2)cc1 | . | . | 71µM | .
CC1=C[C@@H](CNC(=O)CN(C)C)[C@H](C(C)C)C[C@H]1Cc1nc2ccc(C)cc2[nH]1 | . | ? | . | 79µM
COc1ccccc1Cn1c(=O)c(C(=O)N2CCOCC2)nc2cccnc21 | / | . | / | .
CCNC(=O)N1CCOc2ccc(CCC(=O)Nc3ccc(F)cc3F)cc2C1 | ? | 39.8µM | . | .
CCN(C(=O)Cn1cccc1-c1nc(-c2ccc(OC)c(F)c2)no1)c1ccccc1 | . | 45µM | . | ?
O=C(NCC1CC1)c1nc2cccnc2n(C2CC2)c1=O | / | . | / | .
COCCOc1ccc(-c2noc([C@@H]3CCCN3C3CCCCC3)n2)cn1 | . | 100µM | . | .
CC1(c2ccccc2)N(Cc2cccnc2)C(=O)OC12CCN(C(=O)Cc1ccccc1)CC2 (centres undefined) | . | . | . | ?
COc1ccc([C@H]2C[C@@H](O)[C@@H](O)[C@@H]2NCc2cccc(C#N)c2)cc1 | . | . | . | 89µM
O=C1COCC2(CN(c3ccccc3)C2)CN1c1ccc(OC(F)(F)F)cc1 | . | 89µM | . | 89µM
CCCc1nnc(C[C@@H]2C[C@@H](C(C)C)[C@H](CN3CCN(c4ncccn4)CC3)C=C2C)o1 | . | 40µM | . | ?
Cc1noc(C)c1-c1cc2c(cc(-c3ccccc3)n2C)c(-c2cnn(C)c2)n1 | . | 20µM | . | 11.2µM
COc1ccc(NC(=O)C2CCc3nnc(C4CC4)n32)cc1 (centres undefined) | / | . | / | .
Cc1ccc([S+](=O)([O-])NC[C@@H]2CC[C@H]3C[C@@H]2C3(C)C)cc1 | ? | ? | . | ?
COCC(=O)NC[C@@H]1C=C(C)[C@H](Cc2nc3ccc(F)cc3[nH]2)C[C@H]1C(C)C | . | ? | . | 50µM
CCN(CC)CCNC(=O)C12CCCC=C1N(c1ccccc1)C(=O)CC2 (centres undefined) | . | . | . | .
COc1ccc(C(=O)N2CCc3nc(C(C)C)nc(-c4ccc(OC)cc4)c3C2)cc1 | . | . | . | .
Cc1nc(N2CCN(C(=O)c3c(F)cccc3Cl)CC2)cc(C(F)(F)F)n1 | . | . | . | .
Cc1cc(-c2ccnc(-c3nnc(C)n3CCN3CCOCC3)c2)ccn1 | . | . | . | 89.1µM
COC(=O)NC1CCCN(Cc2ccc(-c3cccc(OC)c3)cc2)C1 (centres undefined) | / | 45µM | / | ?
N#Cc1ccc(NC2CC(c3cc(N4CCC(O)C4)ncn3)C2)nc1 (centres undefined) | . | . | . | 16µM
COc1ccc(Nc2ncc(-c3ccccc3OC)c3c2OCC3)cn1 | ? | ? | 32µM | ?
CC(C)NC(=O)C[C@@H]1c2nc(NC(=O)c3ccc(C(C)(C)C)cc3)sc2C[C@@H]2[C@](C)(CO)[C@H](O)CC[C@]21C | . | 40µM | ? | 50µM
CC(C)CCN1CCC(Cc2ccc(C(=O)NC3CC3)cc2)CC1 | . | ? | . | ?
COc1cccc(CN2CC[C@H](c3nc4ccccc4s3)C2)c1 | . | 100µM | 25µM | ?
SMILES | hNpr1 antagonist | HEK cytotox | FLuc inh | NIH3T3 tox
O=C(c1nc(-c2ccc(F)cc2)c2ccccn12)N1CCN(c2ncccn2)CC1 | . | ? | . | ?
O=C(NCC1Cn2cccc2CN1Cc1ccccc1)c1cncc(Br)c1 (centres undefined) | . | 89.1µM | . | ?
CC(C)c1csc(CN2CC[C@@H](c3ccc4c(c3)OCO4)[C@H](O)C2)n1 | ? | 22.4µM | . | ?
CCCc1ccc(S(=O)(=O)N2CCCC(Cn3c(C)nc4cccnc43)C2)cc1 (centres undefined) | ? | ? | . | ?
O=C(c1nc2cccnc2n(Cc2ccccc2)c1=O)N1CCN(Cc2ccccc2)CC1 | / | ? | / | .
COc1ccc(C(=O)N2CCOCC3(CN(Cc4ccc(F)c(Cl)c4)C3)C2)cc1OC | . | ? | . | .
COC1CCN(C(C)=O)CC(=O)N(C)c2ccccc21 (centres undefined) | / | . | / | ?
O=C(CCn1ccc2ccc(Cl)cc21)Nc1ccc2c(c1)C(=O)N1CCC[C@H]1C(=O)N2 | . | ? | . | ?
Cc1cc(-c2cc3c(cn2)CN(Cc2ccc(C(F)(F)F)cc2)CCN3)ccn1 | 28µM | 63µM | 63µM | 79µM
COc1cccc(-c2ccc(CN3CCCC(NC(=O)Nc4ccccc4)C3)cc2)c1 (centres undefined) | / | ? | / | 22µM
N#Cc1cccc(CN2CC[C@H](c3nc4ccccc4[nH]3)C2)c1 | . | 50.1µM | . | 56.2µM
C=CCOc1c(OC)ccc2c1CN(CC1CC1)C(=O)CCN2CC(O)COC(C)(C)C (centres undefined) | / | ? | / | .
COc1ccc(CC(=O)N2CCC3(CC2)CC(c2cccc(C(F)(F)F)c2)=NO3)cc1 | / | 39.8µM | / | ?
COc1ccc(CN2CCCn3nc(C)c(-c4ccnn4C(C)C)c32)cc1O | . | . | . | ?
CC(=O)N1CCCC1c1nc(C2CN(Cc3ccc(F)c(Cl)c3)C2)no1 (centres undefined) | . | ? | . | ?
